This passage reports inhibition results from PubChem BioAssay AID602481 (Broad Institute, 2012).

Several values for one entry are separate records, joined by “and”; a condition that tells them apart may be missing. Equal values may be shown once. About 340 (0.094%) of roughly 360,000 compounds were called active. Cut-off read from the data, not from the text of the source: active = inhibition above about 40%; inconclusive = no clear call, values can overlap the other calls; inactive = below that. Shown is part of a subset that was picked to be rich in actives. The source holds several records for some structures; these can differ, active in one and inactive in another.

In this assay the test system is 7,8-diaminopelargonic acid synthase BioA (Mycobacterium tuberculosis). Put plainly: M. tuberculosis BioA enzyme inhibitors, primary screen, biochemical, plate reader, single point, HTS (AID 602481). To be noted: purified M. tuberculosis BioA enzyme, at 9.99 µM, stronger effect = higher value.
Regarding `COCC#Cc1cnc2c(c1)C(=O)N([C@H](C)CO)C[C@H](C)[C@H](CN(C)Cc1ccc(-c3ccccc3)cc1)O2`, the inhibition was -2.84% (inactive).

For the molecule `CC1(C)CC(=O)C=C(c2ccc(Cl)c(C(F)(F)F)c2)C1`, the inhibition was -0.352% (inactive).

For `COc1ccc(S(=O)(=O)N(C)C[C@H]2Oc3c(NS(=O)(=O)c4ccc(F)cc4)cccc3C(=O)N([C@H](C)CO)C[C@H]2C)cc1`, the inhibition was -2.2% (inactive).

`O=C(C1CCCC1)N1[C@H](CO)[C@@H]2c3ccccc3N(S(=O)(=O)c3ccccc3)C[C@@H]21`: the inhibition was 6.11% (inactive).

As for `CCCN1C[C@H](C)[C@@H](OC)CN(C)C(=O)c2ccc(NC(=O)c3cnccn3)cc2OC[C@H]1C`, the inhibition was -1.47% (inactive).

Consider `C[C@H](CO)N1C[C@H](C)[C@H](CN(C)C(=O)Nc2ccc(F)cc2)OCCCC[C@H](C)Oc2ccc(NC(=O)CCC(F)(F)F)cc2C1=O`, for which the inhibition is -0.385% (inactive).

As for `COc1cccc(S(=O)(=O)N[C@H]2C=C[C@H](CC(=O)NCc3ccc(Cl)cc3)O[C@@H]2CO)c1`, the inhibition is -1.44% (inactive).

On to `C[C@H]1CCCCO[C@H](CN(C)C(=O)CCC(F)(F)F)[C@@H](C)CN([C@@H](C)CO)C(=O)c2cc(NC(=O)Cc3ccccc3)ccc2O1`, for which the inhibition is 1.33% (inactive).

`CC(=O)N(C)C[C@@H]1Oc2ncc(C#Cc3ccccn3)cc2C(=O)N([C@@H](C)CO)C[C@@H]1C`: the inhibition is -5.71% (inactive).

As for `O=C(CSc1n[nH]c(-c2cccnc2)n1)Nc1ccc(Cl)cc1`, the inhibition was 16.3% (inactive).

Regarding `CN1C(=O)c2cc(NS(=O)(=O)c3ccc(F)cc3)ccc2OC[C@@H]2O[C@@H](CC(=O)O)CC[C@H]21`, the inhibition is 0.387% (inactive).

`C[C@@H]1CN([C@@H](C)CO)C(=O)c2c(c3ccccc3n2C)-c2ccccc2CO[C@H]1CN(C)Cc1cccc(C(=O)O)c1`: the inhibition is -1.04% (inactive).

`CN(C)CC(=O)Nc1ccc2c(c1)[C@@H]1C[C@H](CC(=O)NCC3CC3)O[C@@H](CO)[C@@H]1O2`: the inhibition was -1.45% (inactive).

For `CC(C)(C)[S@@](=O)N1Cc2cc(C(=O)N3CCCCC3)nc(-c3cccc(-c4cccc(C#N)c4)c3)c2[C@H]1CCO`, the inhibition is 0.956% (inactive).

As to `COc1ccc(NC(=O)Nc2ccc3c(c2)[C@H]2C[C@H](CC(=O)NC4CCCCC4)O[C@H](CO)[C@H]2O3)cc1`, the inhibition was 0.43% (inactive).

For the molecule `C=CCn1c(SCC(=O)NCCCO)nc2sc3c(c2c1=O)CCC3`, the inhibition is 2.06% (inactive).

For `CN1c2ccc(-c3ccccc3)cc2[C@H]2[C@H](CCN2C(=O)Cc2ccccn2)[C@H]1CO`, the inhibition was 50.1% (active).

On to `C[C@H](CO)N1C[C@H](C)[C@@H](CN(C)C(=O)Cc2cccnc2)Oc2ncc(-c3ccncc3)cc2C1=O`, for which the inhibition is 5.57% (inactive).

Turning to `CC(=O)c1ccc(N2Cc3ccccc3C2)cc1`, the inhibition is 10.6% (inactive).

Regarding `C[C@@H](NC(=O)C[C@H]1C=C[C@H](NC(=O)C2CCOCC2)[C@H](CO)O1)c1ccccc1`, the inhibition was 1.84% (inactive).

On to `Cc1noc(C)c1S(=O)(=O)Nc1ccc2c(c1)C(=O)N([C@H](C)CO)C[C@H](C)[C@H](CN(C)C(=O)NC1CCCCC1)OCCCC[C@H](C)O2`, for which the inhibition is -0.981% (inactive).

Take `CCC(CO)Oc1cc(NC(=O)c2cccc(F)c2)c2ncn(C(C)C)c2c1` (centres undefined): the inhibition was 20.8% (inactive) and 67.8% (active).

Consider `CN(C)C(=O)c1cccc(-c2ccc3c(c2)[C@H]2[C@H](CCN2C(=O)c2cccnc2)[C@H](CO)N3)c1`, for which the inhibition was 19.8% (inactive).

Turning to `CCCNC(=O)C[C@@H]1CC[C@H]2[C@H](COc3ccc(NS(=O)(=O)c4ccccc4C)cc3C(=O)N2C)O1`, the inhibition was 1.74% (inactive).

Take `Cc1noc(C)c1S(=O)(=O)N(C)C[C@@H]1Oc2c(NS(=O)(=O)c3cn(C)cn3)cccc2C(=O)N([C@@H](C)CO)C[C@H]1C`: the inhibition is -0.608% (inactive).

Turning to `Cc1noc(C)c1NC(=O)Nc1ccc2c(c1)CC(=O)N([C@@H](C)CO)C[C@H](C)[C@H](CN(C)S(=O)(=O)c1c(C)noc1C)O2`, the inhibition was 1.52% (inactive).

Turning to `CN1c2ccc(-c3ccccc3F)cc2[C@H]2[C@H](CCN2C(=O)Cc2ccccn2)[C@H]1CO`, the inhibition was 6.26% (inactive).

With `O=C(C[C@H]1C[C@@H]2c3cc(NC(=O)CC4CC4)ccc3O[C@@H]2[C@@H](CO)O1)NCc1cc(F)ccc1F`, the inhibition was -0.019% (inactive).

Take `CC(C)(C)C1CCc2c(sc3nc(SCC(N)=O)nc(N)c23)C1` (centres undefined): the inhibition is 7.83% (inactive).

For `COc1ccc(-c2ccc3c(c2)[C@@H]2[C@@H](CCN2C(=O)Cc2ccccn2)[C@H](CO)N3C)cc1`, the inhibition is -0.705% (inactive).

As for `CN1C(=O)c2cc(NC(=O)Nc3ccccc3F)ccc2OC[C@H]2O[C@@H](CC(=O)Nc3cccc(Cl)c3)CC[C@@H]21`, the inhibition is 4.99% (inactive).

Take `O=C(C[C@@H]1C=C[C@@H](NC(=O)C2CC2)[C@H](CO)O1)NCCCN1CCOCC1`: the inhibition is -6.18% (inactive).

In the case of `CO[C@@H](CN(C)S(=O)(=O)c1ccc(C)cc1)[C@@H](C)CN([C@@H](C)CO)S(=O)(=O)c1cccc(Cl)c1`, the inhibition was -0.469% (inactive).

As for `CCCNC(=O)N(C)C[C@H]1Oc2ncc(C#C[C@@H](C)O)cc2C(=O)N([C@@H](C)CO)C[C@@H]1C`, the inhibition is -0.359% (inactive).

Consider `CCCOc1cccc(C(=O)Nc2nnn(CCC)n2)c1`, for which the inhibition is -3.8% (inactive).

On to `C[C@@H]1CN([C@@H](C)CO)C(=O)c2c(c3ccccc3n2C)-c2ccccc2CO[C@H]1CN(C)S(=O)(=O)c1cccs1`, for which the inhibition is -2.08% (inactive).

On to `CC(C)NC(=O)N(C)C[C@H]1Oc2c(NS(=O)(=O)c3ccc(Cl)cc3)cccc2C(=O)N([C@@H](C)CO)C[C@H]1C`, for which the inhibition is -1.39% (inactive).

For `C[C@@H]1CCCCO[C@H](CN(C)S(=O)(=O)c2cn(C)cn2)[C@@H](C)CN([C@@H](C)CO)C(=O)c2cc(NC(=O)CCC(F)(F)F)ccc2O1`, the inhibition is -0.672% (inactive).

`CC(=O)N1[C@H](C(=O)N(C)C)[C@@H](CO)[C@@H]2Cn3c(ccc(-c4ccccc4)c3=O)[C@@H]21`: the inhibition is -1.69% (inactive).
